According to PubChem BioAssay (NCATS):
Results filed as inconclusive are left out. A call without a number means that no potency is given here. Calls of active or inactive are those of the source. Unless noted, calls come from the whole dose curve; as a rule, active = well fitted curve in the direction sought with a large enough effect; inconclusive = small, poorly fitted or top-dose-only effect, or another doubt; inactive = no such curve, though single readings can be large; an effect the other way counts as inactive or inconclusive. Where a SMILES comes first, the peptide text is derived from it. The star is where a group is joined. AFC = O=c1cc(C(F)(F)F)c2ccc(N*)cc2o1

Assays:
[1] = target: Catechol O-methyltransferase (Homo sapiens) (UniProt P21964); test: Confirmatory Screen for Target Class Profiling of Small Molecule Inhibitors of Methyltransferases (AID 1745852; calls by dose curve; note: potency is the fitted concentration of half-maximal effect); settings: MTase-Glo luminescence, SAH detection, recombinant enzyme; measured here: COMT max response; stronger effect = lower value
[2] = target: Guanidinoacetate N-methyltransferase (Homo sapiens) (UniProt Q14353); test: as above; settings: activity change, negative = inhibition: at 57.3 µM (top of the series) unless noted
[3] = target: Nicotinamide N-methyltransferase (Homo sapiens) (UniProt P40261); test: as above; settings: MTase-Glo luminescence, SAH detection, recombinant enzyme; measured here: NNMT max response; stronger effect = lower value
[4] = target: Phenylethanolamine N-methyltransferase (Homo sapiens) (UniProt P11086); test: as above; settings: MTase-Glo luminescence, SAH detection, recombinant enzyme; measured here: PNMT max response; stronger effect = lower value
[5] = target: Glutathione peroxidase 1 (Homo sapiens) (UniProt P07203); test: Primary qHTS Assay for Inhibitors of Recombinant Selenoprotein Glutathione Peroxidase 1 (GPX1) (AID 1845191); note: nearly all actives have a fitted effect of over 65% in size
Outline: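 GPX1 10 nM, GR 100 nM, GSH 1 mM, NADPH 0.5 mM, CHP 0.5 mM (final). 30-min cpd preincubation, RT. Ex340/Em450 read t=0, t=15 min.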

[6] = target: Phospholipid hydroperoxide glutathione peroxidase GPX4 (Homo sapiens) (UniProt P36969); test: Primary qHTS Assay for Inhibitors of Recombinant Selenoprotein Glutathione Peroxidase 4 (GPX4) (AID 1845192); note: nearly all actives have a fitted effect of over 65% in size
Outline: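 qHTS, GR-coupled: GPX4 200 nM + cpd 30 min RT → GSH 1 mM, NADPH 0.5 mM, GR 100 nM → CHP 0.5 mM start; fluor 340/450 at t0 and t15 min; no-enzyme wells as control.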

[7] = target: Luciferin 4-monooxygenase (Photinus pyralis) (UniProt P08659); test: Primary firefly luciferase (FLuc) qHTS assay for identification of artifact compounds. (AID 1845220); note: nearly all actives have a fitted effect of over 60% in size
Outline: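 In this counter-screen for luciferase artifacts, test compounds met substrate (10 uM each luciferin and ATP) before 10 nM enzyme started the reaction. Light output was measured 5 min later.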

[8] = Primary fluorescence-based thiol-reactive (MSTI) qHTS assay for identification of artifact compounds. (AID 1845221); note: nearly all actives have a fitted effect of over 65% in size; note: potency is the fitted concentration of half-maximal effect
Outline: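 A multi-concentration qHTS design tested compounds against 4 uM MSTI, pH 7.4 phosphate-buffered saline. Plates were protected from light for 1 h at room temperature before imaging fluorescence.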

[9] = tested on: Nanoluciferase (engineered Oplophorus gracilirostris luciferase); test: Primary Nanoluciferase (NLuc) qHTS assay for identification of artifact compounds. (AID 1845222); note: potency is the fitted concentration of half-maximal effect
Outline: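 Using secreted nanoluciferase in S16 culture medium (0.22 um filtered, 1:55 dilution), compounds were preincubated 15 min at RT. Signal was generated with Nano-Glo reagent (1:100) over 5 min.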

[10] = Primary redox qHTS assay for identification of artifact compounds. (AID 1845223)
Outline: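 Redox-cycling detection via DTT (250 uM final) oxidation coupled to Amplex Red (25 uM)/HRP (250 mU/mL) in HBSS. 15 min preincubation plus 30 min after DTT, room temperature. Ex/Em 525/598 nm; 4-parameter Hill fit against DMSO and 10 uM DA3003.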

[11] = Primary qHTS for inhibitors of nuclear receptor binding SET domain protein 2 (NSD2) in an RCH-ACV wild type WT cells (2C) (AID 1645877); note: nearly all actives have a fitted effect of over 70% in size; note: potency is the fitted concentration of half-maximal effect
[12] = NCATS anti-infectives library activity on the primary C. elegans qHTS viability assay (AID 1745855; calls by dose curve)
Outline: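 Titration-based screen in worms: eggs hatched overnight in M9, L1 larvae fed TOP10 capsules in S medium with compound, incubated 21 °C for 7 days; fluorescent objects gated by size and intensity at days 0, 3 and 7.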

Sequence of Nicotinamide N-methyltransferase (Homo sapiens) (P40261 whole entry, looked up): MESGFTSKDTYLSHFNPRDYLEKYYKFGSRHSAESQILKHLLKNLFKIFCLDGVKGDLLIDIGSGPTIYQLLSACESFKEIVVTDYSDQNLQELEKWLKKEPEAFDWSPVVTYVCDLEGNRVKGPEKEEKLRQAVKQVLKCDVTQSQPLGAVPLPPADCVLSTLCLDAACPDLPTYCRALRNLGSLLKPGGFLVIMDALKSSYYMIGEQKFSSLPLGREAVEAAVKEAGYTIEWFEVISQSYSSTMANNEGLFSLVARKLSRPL
Sequence of Glutathione peroxidase 1 (Homo sapiens) (P07203 whole entry, looked up): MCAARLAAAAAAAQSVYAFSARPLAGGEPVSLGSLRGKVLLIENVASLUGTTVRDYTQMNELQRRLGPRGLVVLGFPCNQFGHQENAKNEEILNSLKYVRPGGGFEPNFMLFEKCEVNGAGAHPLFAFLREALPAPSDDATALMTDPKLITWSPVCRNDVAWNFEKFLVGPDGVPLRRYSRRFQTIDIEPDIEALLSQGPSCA
Sequence of Phospholipid hydroperoxide glutathione peroxidase GPX4 (Homo sapiens) (P36969 whole entry, looked up): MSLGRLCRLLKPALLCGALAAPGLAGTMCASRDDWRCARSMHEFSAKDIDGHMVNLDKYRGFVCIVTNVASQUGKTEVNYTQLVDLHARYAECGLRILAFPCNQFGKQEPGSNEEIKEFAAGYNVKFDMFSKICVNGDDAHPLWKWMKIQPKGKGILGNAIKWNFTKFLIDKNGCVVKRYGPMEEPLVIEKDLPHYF
Sequence of Catechol O-methyltransferase (Homo sapiens) (P21964 whole entry, looked up): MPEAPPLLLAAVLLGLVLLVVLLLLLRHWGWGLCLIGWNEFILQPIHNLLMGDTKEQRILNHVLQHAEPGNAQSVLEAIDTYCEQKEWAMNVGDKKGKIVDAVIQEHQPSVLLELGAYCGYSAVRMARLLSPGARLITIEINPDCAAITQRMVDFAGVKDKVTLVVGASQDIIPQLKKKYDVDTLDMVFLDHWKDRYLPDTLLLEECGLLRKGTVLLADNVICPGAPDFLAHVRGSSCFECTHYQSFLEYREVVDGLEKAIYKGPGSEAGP
Sequence of Phenylethanolamine N-methyltransferase (Homo sapiens) (P11086 whole entry, looked up): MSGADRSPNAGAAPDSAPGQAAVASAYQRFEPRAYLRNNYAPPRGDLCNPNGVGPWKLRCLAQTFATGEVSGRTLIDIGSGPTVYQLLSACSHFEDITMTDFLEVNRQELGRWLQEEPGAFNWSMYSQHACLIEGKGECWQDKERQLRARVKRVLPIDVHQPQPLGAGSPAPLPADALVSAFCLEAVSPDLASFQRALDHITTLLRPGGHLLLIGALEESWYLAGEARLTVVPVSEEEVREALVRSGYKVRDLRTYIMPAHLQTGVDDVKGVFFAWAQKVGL

Structure (SMILES)	activity [1] [%]	activity change, negative = inhibition [2] [%]	activity [3] [%]	activity [4] [%]	Potency [5]	Potency [6]	Potency [7]	Potency [8]	Potency [9]	Potency [10]	Potency [11]	Potency [12]	Potency [2]
CN(C)C/C=C/C(=O)Nc1cccc(C(=O)Nc2cccc(Nc3ncc(Cl)c(-c4c[nH]c5ccccc45)n3)c2)c1	-3.58	1.16	-56	-9.06	inactive	inactive	inactive	inactive	inactive	inactive	–	–	–
CC(C)(C(=O)NCC(F)(F)C(F)(F)F)C(=O)NC1C(=O)Nc2ccccc2-c2ccccc21 (stereo not drawn)	–	–	–	–	–	inactive	–	inactive	inactive	inactive	14.5 µM (active)	–	–
CS(=O)(=O)c1ccc(-c2nnc(/C=C/c3nnc(-c4ccc(C#N)cc4)o3)n2-c2ccccc2Cl)nc1	–	–	–	–	–	–	inactive	inactive	12 µM (active)	inactive	inactive	–	–
Cn1cc(-c2ccc3nnc(Sc4ccc5nn(C)cc5c4)n3n2)cn1	–	–	–	–	–	inactive	–	inactive	inactive	inactive	inactive	–	–
CN(C)CCCCC(=O)Nc1ccc(NC(=S)NC(=O)c2ccc(C(C)(C)C)cc2)cc1	–	–	–	–	–	–	inactive	inactive	inactive	inactive	2.3 µM (active)	–	–
COc1ccc2cc(C(C)C(=O)Oc3ccc(C(N)=S)cc3)ccc2c1 (stereo not drawn)	–	–	–	–	–	–	inactive	inactive	inactive	inactive	inactive	–	–
N#Cc1cnc2cnc(NCc3cccnc3)cc2c1Nc1ccc(F)c(Cl)c1	-10.6	-3.05	-57.3	-6.2	inactive	inactive	inactive	inactive	inactive	inactive	–	–	–
CNS(=O)(=O)CC1CCC(N(C)c2ncnc3[nH]ccc23)CC1 (stereo not drawn)	-6.68	-4.35	-58.2	-84.3	inactive	inactive	inactive	inactive	inactive	inactive	–	–	–
COC(=O)[C@@]1(c2ccc(C)cc2)C[C@H]1CN1CCC(O)(c2ccccc2)CC1	–	–	–	–	inactive	inactive	inactive	–	inactive	inactive	–	inactive	–
CC1(C)[C@@H](O)CC[C@]2(C)[C@H]3CC=C4[C@@H]5C[C@](C)(C(=O)O)CC[C@]5(C)CC[C@@]4(C)[C@]3(C)CC[C@@H]12	-16.8	–	-38.7	-42.7	inactive	inactive	inactive	inactive	inactive	inactive	–	–	27.1 µM (active)
NCc1c[nH]c(=S)n1[C@@H]1CCc2c(F)cc(F)cc2C1	–	–	–	–	–	–	inactive	–	inactive	inactive	inactive	–	–
CCOCCOC(=O)/C=C/c1ccc(OC)cc1	–	–	–	–	inactive	inactive	–	–	–	–	–	–	–
CC1(C)CC[C@]2(C(=O)O)CC[C@]3(C)C(=CCC4[C@@]5(C)CC[C@H](O[C@@H]6O[C@H](CO)[C@@H](O)[C@H](O)[C@H]6O[C@@H]6O[C@H](CO)[C@@H](O)[C@H](O)[C@H]6O)[C@@](C)(CO)C5CC[C@]43C)[C@@H]2C1 (stereo partly drawn)	–	–	–	–	inactive	inactive	inactive	inactive	inactive	–	–	–	–
Cc1cnc(Nc2ccc(F)cc2Cl)nc1-c1c[nH]c(C(=O)NC(CO)c2cccc(Cl)c2)c1 (stereo not drawn)	–	–	–	–	–	–	inactive	2.67 µM (active)	inactive	–	2.3 µM (active)	–	–
CC1(C)CCC[C@@]2(C)C1[C@H](OC(=O)/C=C/C=C/C(=O)O)C=C1COC(=O)[C@@]12O (stereo partly drawn)	–	–	–	–	–	inactive	–	inactive	inactive	inactive	inactive	–	–
COc1ccc(C2(O)CCC(N3CC[C@@H](NC(=O)CNC(=O)c4cccc(C(F)(F)F)c4)C3)CC2)cn1 (stereo partly drawn)	-5.05	-4.96	0.219	0.417	inactive	inactive	inactive	inactive	inactive	–	–	–	–
CC(=O)N[C@@H](Cc1c[nH]c2ccccc12)C(=O)N[C@@H](CCC(=O)O)C(=O)N[C@@H](Cc1cnc[nH]1)C(=O)N[C@@H](CC(=O)O)C(=O)Nc1ccc2c(C(F)(F)F)cc(=O)oc2c1 (Ac-WEHD-{AFC})	–	–	–	–	–	–	inactive	inactive	inactive	inactive	inactive	–	–
CC(C)c1cccc2c(-c3ccccc3)cc(-c3ccc(-c4ccc(C(=O)O)cc4)[nH]3)nc12	-3.32	-5	-16.3	-5.01	inactive	inactive	inactive	–	inactive	inactive	–	–	–
C=C(F)c1sc(CNCCCNc2cc(=O)c3ccccc3[nH]2)c(C)c1Br	-1.13	-1.39	-33.7	-2.47	inactive	inactive	inactive	inactive	inactive	inactive	–	–	–
Cc1cc2c(c(=O)[nH]1)OC(C(O)CC(C)C)O2 (stereo not drawn)	–	–	–	–	inactive	inactive	inactive	inactive	inactive	–	–	–	–
COc1cc(OC)cc(C(=O)Nc2ccc(Cl)c(-c3nc4ccc(N(C)C)cc4[nH]3)c2)c1	-4.1	-3.69	-8.83	-5.51	inactive	inactive	–	3.77 µM (active)	inactive	inactive	–	–	–
